# According to PubChem BioAssay AID504451 (NMMLSC, 2011):
# The campaign covered roughly 2,000 compounds. About 80 (4%) were called active.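 Rule for the calls: active = aptamer displacement above 40%, near three times the noise of non-fluorescent compounds, on plates passing quality checks; inactive = the rest.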 A selection follows.
# Molecular target: Beta-adrenergic receptor kinase 1 (Homo sapiens) (UniProt P25098)
# Experiment: GRK2 aptamer-displacing inhibitors, retest, confirmation, biochemical, cherry pick 1, bead flow cytometry (AID 504451);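 note: negative values mostly reflect intrinsic compound fluorescence rather than true enhancement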
# Conditions: bead-bound GRK2, FAM-aptamer displacement, at 10 µM, hits give high values
# Beta-adrenergic receptor kinase 1 (Homo sapiens), sequence (P25098 whole entry, looked up): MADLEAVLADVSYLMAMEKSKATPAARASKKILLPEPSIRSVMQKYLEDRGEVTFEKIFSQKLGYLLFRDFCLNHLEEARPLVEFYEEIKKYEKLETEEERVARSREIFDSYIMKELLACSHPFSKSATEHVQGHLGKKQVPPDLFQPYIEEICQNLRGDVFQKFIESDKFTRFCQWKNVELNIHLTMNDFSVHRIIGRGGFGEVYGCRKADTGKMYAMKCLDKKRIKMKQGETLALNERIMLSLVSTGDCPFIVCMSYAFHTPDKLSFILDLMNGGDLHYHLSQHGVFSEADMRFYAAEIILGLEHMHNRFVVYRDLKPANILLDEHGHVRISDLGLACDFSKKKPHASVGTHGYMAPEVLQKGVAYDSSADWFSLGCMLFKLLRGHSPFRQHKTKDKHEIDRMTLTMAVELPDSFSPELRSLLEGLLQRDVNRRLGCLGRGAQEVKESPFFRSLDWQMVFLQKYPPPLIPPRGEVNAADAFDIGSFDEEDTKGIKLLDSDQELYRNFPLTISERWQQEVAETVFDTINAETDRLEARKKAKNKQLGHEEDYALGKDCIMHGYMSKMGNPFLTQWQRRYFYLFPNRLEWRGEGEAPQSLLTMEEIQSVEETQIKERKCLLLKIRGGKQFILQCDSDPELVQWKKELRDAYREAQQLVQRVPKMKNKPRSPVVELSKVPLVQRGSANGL
row,SMILES,aptamer displacement
1,Cc1cc2cc(CNC(=O)c3cccs3)ccc2[nH]1,11.7% (inactive)
2,CNS(=O)(=O)c1cccc(C(=O)NCC2CCCCC2)c1,3.13% (inactive)
3,O=S(=O)(Nc1ccc(-c2ccc(N3CCOCC3)nn2)cc1)c1cc(Cl)ccc1Cl,1.37% (inactive)
4,CN(CC(=O)Nc1ccc(N2CCOCC2)cc1)CC(=O)Nc1ccccc1[N+](=O)[O-],-1.83% (inactive)
5,CN(Cc1ccccc1)C(=O)c1cccc(C(=O)N(C)Cc2ccccc2)c1,-0.51% (inactive)
6,CC(=O)c1ccc(OCC(O)CN2CCN(S(=O)(=O)c3cccc(Br)c3)CC2)cc1 (stereo unspecified),-3.98% (inactive)
7,Cc1cccc(NC(=O)C2CCCN(C(=O)NCc3ccccc3)C2)c1C (stereo unspecified),-2.02% (inactive)
8,CCN1C(=O)[C@H]2[C@@H](c3ccc(-c4ccc(OC)cc4)cc3)N[C@@](Cc3ccccc3)(C(=O)OC)[C@H]2C1=O,-7.18% (inactive)
9,COCCCNC(=O)CNC(=O)c1nn(-c2ccc(OC)cc2)c(=O)c2ccccc12,-4.54% (inactive)
10,COc1ccc(Cl)cc1NC(=O)CCS(=O)(=O)c1cc2c(cc1C)NC(=O)CO2,1.91% (inactive)
11,CCCCn1nc(C(=O)OCC(=O)Nc2sccc2C(N)=O)c2ccccc2c1=O,-3.95% (inactive)
12,CCOc1ccccc1C(=O)NCc1ccco1,-1.88% (inactive)
13,CCOCCCNC(=O)C(NC(=O)CNC(=O)c1ccccc1)c1ccc(OC)cc1 (stereo unspecified),-2.56% (inactive)
14,O=C(c1cnn(-c2ccc(Cl)cc2)c1)c1ccccc1O,0.64% (inactive)
15,Cc1ccccc1CN1CCN(CC(=O)NCc2ccccn2)C1=O,0.03% (inactive)
16,O=C(c1cc2cc(F)ccc2[nH]1)N1CCN(c2ccc(F)cc2)CC1,-3.05% (inactive)
17,CCN1/C(=C/c2ccc3ccc(C)cc3[n+]2CC)Sc2ccccc21,65.9% (active)
18,CCN1/C(=C\c2ccc3ccccc3[n+]2CC)Sc2cc(C)ccc21,75.6% (active)
19,CC(NC(=O)C1CCCN(S(=O)(=O)c2ccc(-n3cnnn3)cc2)C1)c1ccc(F)cc1 (stereo unspecified),1.56% (inactive)
20,C/C(=N\Nc1nc2ccccc2[nH]1)c1cccs1,-0.6% (inactive)
21,CCC(=C/c1sc2ccc3ccccc3c2[n+]1C)/C=C1\Sc2ccc3ccccc3c2N1C,101% (active)
